Platelet DG rel – modulates dense granule release in human platelets; human platelet-rich plasma, SFLLRN dense granule ATP release, luminescence; inhibition, %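 (compounds screened at 7.5 µM in platelet-rich plasma)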; hit rate 0.22% among 300,000; AID 1663;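 active means mean replicate score, as percent of positive control, at or above 50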
SENP6 block – blocks the human protease SENP6; Q9GZR1; Recombinant SENP6 catalytic domain, aminoluciferin luminescence; inhibition, % at 10 µM; hit rate 1.8% among 330,000; AID 2599;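 active means inhibition above about 50% at the single tested dose, limit read from the data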;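 further: plate controls were DMSO wells with enzyme for no effect and DMSO wells lacking enzyme for full effect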
Target sequence (Q9GZR1 628-1112 limits assumed): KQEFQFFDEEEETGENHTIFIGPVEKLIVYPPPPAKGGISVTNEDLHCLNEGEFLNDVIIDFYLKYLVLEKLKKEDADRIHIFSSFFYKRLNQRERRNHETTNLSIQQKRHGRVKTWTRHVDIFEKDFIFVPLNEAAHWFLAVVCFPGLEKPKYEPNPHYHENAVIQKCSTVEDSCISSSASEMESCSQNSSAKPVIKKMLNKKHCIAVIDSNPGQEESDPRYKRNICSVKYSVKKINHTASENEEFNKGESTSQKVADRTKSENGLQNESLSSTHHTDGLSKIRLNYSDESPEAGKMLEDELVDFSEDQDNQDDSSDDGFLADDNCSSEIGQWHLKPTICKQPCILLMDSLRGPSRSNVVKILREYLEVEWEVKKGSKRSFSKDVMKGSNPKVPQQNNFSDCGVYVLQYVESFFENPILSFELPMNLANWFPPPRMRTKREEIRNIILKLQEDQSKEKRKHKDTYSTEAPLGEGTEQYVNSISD
SENP7 inh – SENP7 protease inhibition; Q9BQF6; recombinant SENP7, Z-RLRGG-aminoluciferin luminescence, 40 min; inhibition, % at 5 µM; hit rate 1.5% among 330,000; AID 434973;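 active means inhibition above about 50% at the single test dose, limit read from the data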;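 further: plate controls were DMSO with enzyme for no effect and no enzyme buffer wells for full effect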
SENP8 block-1 – SENP8 protease inhibition | Q96LD8 | purified SENP8, Z-RLRGG-aminoluciferin cleavage, luminescence | inhibition, % at 10 µM | hit rate 1.2% among 330,000 | AID 2540; in the data active means inhibition above about 50%
SENP8 block-2 – blocks human SENP8 cleavage of Nedd8 substrate; hit rate 0.64% among 360,000; AID 602440; recombinant SENP8, Nedd8 substrate fluorescence; inhibition, % at 20 µM; in the data active means inhibition mostly above about 40%, no sharp cut-off; inactive means mostly below about 27%
SENP8 confirm – human SENP8 inhibition, confirmed | hit rate 40% among 6,200 | inhibition, % at 12.5 µM | shares compounds with SENP7 inh | Recombinant SENP8, Z-RLRGG-aminoluciferin luminescence, 60 min;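 active means mean inhibition across replicates above about 50%, limit read from the data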
SENP6 conf – human SENP6 inhibition, confirmed | shares compounds with SENP7 inh | recombinant SENP6, Z-RLRGG-aminoluciferin luminescence | inhibition, % at 12.5 µM | hit rate 58% among 6,200 | AID 488915
SENP7 confirm – human SENP7 inhibition, confirmed | shares compounds with SENP7 inh | recombinant SENP7, Z-RLRGG-aminoluciferin luminescence, 40 min | inhibition, % at 12.5 µM | hit rate 69% among 6,200 | AID 488917
Casp3 SENP sel – caspase-3 inhibition (SENP selectivity assay); shares compounds with SENP7 inh; hit rate 60% among 6,200; AID 488918; purified caspase-3, Z-DEVD-aminoluciferin luminescence, 60 min; inhibition, % at 12.5 µM;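 active means mean inhibition above about 50%, limit read from the data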;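 further: plate controls were enzyme with DMSO for no effect and wells without caspase-3 for full effect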
SENP luc ctr – counter-screen for SENP inhibitors: luminescence interference; shares compounds with SENP7 inh; Pre-incubated SENP8/Z-RLRGG-aminoluciferin, luciferase luminescence interference; inhibition, % at 12.5 µM; hit rate 39% among 6,200;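 active means mean inhibition above about 50% when retested at one dose, limit read from the data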;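 further: plate controls were DMSO wells with completed reaction for no effect and substrate without enzyme for full effect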
* hit, by the source's call; i = inactive; . = no result given. In the library only some 2.4% were active in any assay of this set; here they are far more common.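 How the source made its calls, unless noted: active means mean inhibition above about 50% in the one-dose retest (limit read from the data); inactive means the rest.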

SMILES	Platelet DG rel	SENP6 block	SENP7 inh	SENP8 block-1	SENP8 block-2	SENP8 confirm	SENP6 conf	SENP7 confirm	Casp3 SENP sel	SENP luc ctr
c1ccc(CC2CCN(C3=Nc4cccc5cccc3c45)CC2)cc1	0	73*	16	24	-5	8	1	-4	-7	-7
O=C(Nc1cccnc1)c1cc(-c2ccco2)on1	4	49	58*	23	18	40	39	64*	79*	1
CC(C)(C)C(=O)Nc1cccc(S(=O)(=O)NC2=NCCC2)c1	-18	2	-9	-6	14	.	.	.	.	.
Cc1cc(C(=O)COC(=O)c2cccn2C)c(C)n1Cc1ccco1	2	67*	67*	64*	4	81*	80*	94*	68*	-3
Cn1sc(NC(=O)c2ccc(Cl)cc2)nc1=O	-3	-7	81*	67*	18	49	37	69*	53*	52*
C(#CC1CCCC1)c1ccc2c(c1)COc1c3ccccc3nn1-2	3	44	2	26	5	.	.	.	.	.
O=C(OCC1COc2ccccc2O1)c1c(F)cccc1F (centres undefined)	-1	-2	83*	-7	10	2	2	1	0	10
CC(=O)NCc1nc2ccccc2n1Cc1ccccc1F	-2	1	2	3	13	.	.	.	.	.
CCN(CC)c1ccc(CNCc2cccs2)cc1	7	-3	4	-3	7	.	.	.	.	.
Cc1ccc(NC(=S)c2nc3ccccc3s2)cc1	0	61*	80*	43	-83	11	42	29	28	9
CCCOc1ccc(CSc2nc3ccccc3[nH]2)cc1	3	91*	95*	88*	16	92*	97*	102*	88*	58*
Nc1ccc2nc(-c3cc(Cl)c(N)c(Cl)c3)[nH]c2c1	17	87*	77*	64*	-329	-20	73*	94*	82*	76*
O=C(Cn1ncc(Cl)c(Cl)c1=O)c1ccc2c(c1)OCCO2	.	56*	23	41	-3	15	40	48	20	9
CC1CC(C)CN(C(=O)c2ccc(S(=O)(=O)N3CCCC3)cc2)C1 (centres undefined)	-8	-9	-7	-1	13	.	.	.	.	.
COc1cccc(NC(=O)COC(=O)c2ccc3c(c2)OCCO3)c1	.	.	.	.	15	.	.	.	.	.
O=C(O)c1cccc(-c2nc3ccccc3[nH]2)c1	9	94*	99*	94*	-51	96*	97*	100*	89*	96*
CN1C=CC(=C2C(=O)c3ccccc3C2=O)C=C1	1	45	15	1	.	.	.	.	.	.
CCCC(=O)Nc1ccc(-c2nc3cc(C)ccc3o2)cc1	7	71*	71*	48	-500	42	50*	74*	28	18
O=C(NC1CCCCC1)C(C1CC1)n1c(=O)c(-c2ccccc2)nc2ccccc21 (centres undefined)	.	.	.	.	-426	.	.	.	.	.
O=c1[nH]c(/C=C/c2ccccn2)nc2ccccc12	4	32	45	19	-74	.	.	.	.	.
OC(c1ccccc1)c1ncc(-c2ccccc2Cl)[nH]1 (centres undefined)	.	.	.	.	12	.	.	.	.	.
CCOC(=O)c1cccc(NC(=O)c2ccc(N(C)C)cc2)c1	22	-1	3	-3	-23	.	.	.	.	.
O=C(c1ccc2c3n(nc2c1)-c1ccc(Cl)cc1CO3)N1CCOCC1	10	12	-9	4	-23	.	.	.	.	.
Cc1cnc(NC(=O)c2ccc3c(c2)OCCO3)s1	.	91*	92*	84*	-411	47	84*	97*	79*	0
O=C(Cc1ccccc1)c1ccc2c(c1)OCCO2	23	73*	69*	71*	3	70*	65*	91*	78*	76*
CSc1nsc(/C=C/Nc2cccc(Cl)c2)c1C#N	.	67*	10	30	-184	-18	-10	-2	0	-5
